In PubChem BioAssay:
Inconclusive results are not listed. Activity calls are given as the source filed them.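 The calls were made as follows, unless noted: active = GFP signal, as percent of the solvent control, above the screen mean plus 3 SD, about 149; inconclusive = no reading because the compound's own fluorescence upset strain identification; inactive = the rest.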

Columns and labels:
[1] = yeast TOR pathway RPL19A-GFP modulators, primary screen, cell-based, S. cerevisiae, multiplex flow cytometry (AID 1862; in the data active = percent of DMSO control GFP below about 86%;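 also: lower values mimic rapamycin by blocking the RPL19A rise seen in DMSO cells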); details: S. cerevisiae RPL19A-GFP strain, flow cytometry fluorescence, 3 h; at 10 µM; stronger effect = lower value
[2] = modulators of MEP2-GFP levels in yeast, primary screen, S. cerevisiae, multiplex flow cytometry (AID 1867;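 active = GFP response, as percent of the DMSO control, above the screen-wide mean plus 3 SD, about 139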;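 also: median GFP channel fluorescence of barcode-gated MEP2-GFP cells measured by flow cytometry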); details: S. cerevisiae MEP2-GFP strain, 3 h, at 10 µM, stronger effect = higher value, 100% means same as DMSO wells
[3] = modulators of CIT2-GFP expression in yeast, primary screen, S. cerevisiae, GFP fusion, multiplex flow cytometry (AID 1870;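 active = percent response above a set limit, the screen-wide mean plus 3 SD, cut at about 130% in these data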;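 also: barcoded CIT2-GFP strain pooled with four other GFP strains with rapamycin as positive control; median GFP fluorescence per well over plate mean of DMSO wells so 100% = DMSO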); details: 3 h, at 10 µM, stronger effect = higher value
[4] = modulators of LAP4-GFP expression in yeast, primary screen, S. cerevisiae, multiplex flow cytometry (AID 1873); details: 3 h, at 10 µM, stronger effect = higher value
[5] = modulators of AGP1-GFP expression in yeast TOR pathway, primary screen, cell-based, multiplex flow cytometry, S. cerevisiae (AID 1887;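 active = GFP signal above the screen-wide mean plus 3 SD, that is over about 124.5% of the solvent control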;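 also: AGP1-GFP fusion strain of S. cerevisiae within a five-strain barcoded multiplex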); details: 3 h, at 10 µM, stronger effect = higher value
[6] = RPL19A-GFP modulators, yeast TOR pathway, confirmation, cell-based, S. cerevisiae, flow cytometry, cherry picks, mother/daughter gates (AID 2270;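 active = GFP response below 50% of the DMSO control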); details: S. cerevisiae RPL19A-GFP strain, 3 h, at 10 µM, stronger effect = lower value, 100 = same GFP as DMSO wells
[7] = LAP4-GFP expression modulators in yeast, confirmation, cell-based, cherry picks, flow cytometry, mother/daughter gates (AID 2271;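 active = GFP response above 150% of the DMSO control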;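 also: ratio of sample to DMSO plate mean so 100% equals DMSO level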); details: S. cerevisiae LAP4-GFP strain, 3 h, at 10 µM, stronger effect = higher value, 100 means same as DMSO control
[8] = modulators of MEP2-GFP levels in yeast, confirmation, S. cerevisiae, flow cytometry GFP, cherry picks (AID 2272;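 active = GFP response above 150% of the DMSO control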;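 also: ratio of well signal to plate DMSO mean so 100% equals DMSO level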); details: S. cerevisiae MEP2-GFP strain, 3 h, at 10 µM, stronger effect = higher value
[9] = modulators of CIT2-GFP expression in yeast, confirmation, S. cerevisiae, GFP fusion, cherry picks, mother/daughter gates (AID 2274;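 active = GFP response above 150% of the DMSO level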); details: S. cerevisiae CIT2-GFP strain, flow cytometry, 3 h, at 10 µM, stronger effect = higher value
[10] = inhibitors of CD8+ T cell-vesicle binding, pilot screen, LFA-1/ICAM-1 modulator project, MLPCN validation set, flow cytometry (AID 2523;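 active = response below a set limit, under 55% cells CD8-positive and vesicle-bound, and CD8 cells' 90th-percentile brightness under 279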;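 as to vesicle binding response: mean PE anti-B7-1 fluorescence of CD8+ cells relative to row control; 100% = QL9-loaded vesicles with DMSO vehicle in the same plate row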); details: 2C mouse CD8+ T cells, at 7 µM, stronger effect = lower value; double positive events: measured here: CD8+/vesicle+ event percentage
[11] = target: Integrin beta-1 (Homo sapiens) + Integrin alpha-4 (Homo sapiens) (UniProt P13612+P05556); test: inhibition of HUTS-21 binding to VLA-4, pilot screen, VLA-4 allosteric modulator project, U937 cells, HUTS-21 mAb, flow cytometry, validation set (AID 2674;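 active = inhibition above 50%, about 3 SD of the validation set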;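 also: antibody binding induced by the VLA-4 ligand LDV present at three times its Kd; 0% = LDV ligand with antibody and no compound and 100% = antibody without LDV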); details: HUTS-21 LIBS mAb binding, at 6.7 µM, stronger effect = higher value, binding induced by LDV ligand
[12] = superoxide lowering in aged yeast cells, pilot screen, validation compound set (AID 2706;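 active = superoxide response below 65% of plate, a cut near 3 SD across the whole screen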;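 also: yeast exposed to compound for one week at 30 degrees C before staining; 100% = mean of all compound wells on the same plate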); details: S. cerevisiae aging, superoxide DHE fluorescence; at 10 µM; stronger effect = lower value
[13] = target: Beta-adrenergic receptor kinase 1 (Homo sapiens) (UniProt P25098); test: GRK2 binders displacing RNA aptamer, biochemical, validation, human GRK2, bead flow cytometry (AID 488806;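 active = aptamer binding inhibition above 30%, about 3 SD of noise from non-fluorescent compounds; inactive = inhibition at or below 30%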); details: bead-bound GRK2, FAM-aptamer displacement, at 10 µM, stronger effect = higher value
[14] = target: AP-2 complex subunit beta (Homo sapiens) (UniProt P63010); test: inhibitors of arrestin peptide binding to AP2, pilot screen, biochemical, validation set, GST-AP2 beads, flow cytometry (AID 504541;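 active = inhibition above 54%, about 3 SD of non-fluorescent compounds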;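 also: AP2 carries R879A mutation and is captured from E. coli lysate; bead-bound FITC arrestin peptide fluorescence measuring arrestin peptide binding to AP2; 0% = DMSO wells and 100% = excess unlabeled arrestin peptide control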); details: FITC arrestin peptide, at 10 µM, stronger effect = higher value, AP2 beta2 appendage fragment, R879A mutant
[15] = yeast V-ATPase proton transport modulators, S. cerevisiae, pHLuorin, HTS validation (AID 504600; in the data active = response above about 15%;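 also: plate controls were DMSO for no effect and reference compound for full effect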); details: S. cerevisiae pHLuorin cytosolic pH, at 10 µM, stronger effect = higher value
[16] = test system: anti-desmoglein-3 scFv antibody binding to human DSG3; test: inhibitors of anti-DSG3 scFv binding to DSG3, pilot screen, biochemical, validation compound set, bead-based, flow cytometry (AID 588368;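 active = binding below the plate cutoff, the plate median minus 3 SD, with a reading above zero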;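 also: signal is the median channel fluorescence of bead-bound GFP antibody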); details: Protein G beads, DSG3-Fc, scFv-GFP binding, at 10 µM, stronger effect = lower value
[17] = inhibitors of fungal efflux pumps CDR1, CDR2, MDR1, pilot screen, validation compound set, multiplex, phenotypic (AID 588506;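 active = efflux inhibition above 0.42, the validation set average plus 4 SD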;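 also: Nile Red retained in cells so higher fluorescence means more efflux inhibition; 0 = negative control wells and 1 = enniatin B 25 µM full block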); details: S. cerevisiae pump-expressing triplex, Nile Red efflux flow cytometry; at 10 µM; stronger effect = higher value; the pumps come from Candida albicans
[18] = target: ATP-binding cassette sub-family B member 6 (Homo sapiens) (UniProt Q9NP58); test: ABCB6 transporter inhibitors, pilot screen, K562-ABCB6 cells, flow cytometry, validation set (AID 588550;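 active = inhibition above the screen-wide mean plus 3 SD, about 51%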;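 also: 0% = DMSO wells and 100% = benzethonium chloride 70 µM positive control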); details: K562-ABCB6 porphyrin accumulation, 1 h, at 10 µM, stronger effect = higher value
[19] = promoters of myeloid differentiation in arrested cells, primary screen, cell-based, GFP/MAC1 double positive, flow cytometry, validation set (AID 588685;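 active = differentiation response of at least 50%, scaled between solvent and reference control, from cells with both markers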;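 also: compound exposure lasts four days before antibody staining and flow analysis; 0% = DMSO wells and 100% = 5 µM fulvestrant positive control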); details: ER-HoxA9 marrow cells, stronger effect = higher value, normalized: vehicle 0, fulvestrant 100
[20] = target: Beta-2 adrenergic receptor (Homo sapiens) (UniProt P07550); test: beta2AR agonists driving receptor internalization, pilot screen, cell-based, FAP fluorogen, flow cytometry, validation set (AID 504459;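 active = percent response above 42, roughly 3 SD of non-fluorescent test compounds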;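 also: agonist-driven loss of surface beta2AR via internalization measured by FAP dye flow cytometry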); details: Am2.2-beta2AR cells, FAP surface receptor flow cytometry; at 10 µM; stronger effect = higher value
[21] = measured here: daughter cell gate
[22] = measured here: mother cell gate
[23] = measured here: daughter cell gate response
[24] = measured here: mother cell gate response

Sequence of AP-2 complex subunit beta (Homo sapiens) (P63010 whole entry, looked up, the tested form may be a part, one chain of several): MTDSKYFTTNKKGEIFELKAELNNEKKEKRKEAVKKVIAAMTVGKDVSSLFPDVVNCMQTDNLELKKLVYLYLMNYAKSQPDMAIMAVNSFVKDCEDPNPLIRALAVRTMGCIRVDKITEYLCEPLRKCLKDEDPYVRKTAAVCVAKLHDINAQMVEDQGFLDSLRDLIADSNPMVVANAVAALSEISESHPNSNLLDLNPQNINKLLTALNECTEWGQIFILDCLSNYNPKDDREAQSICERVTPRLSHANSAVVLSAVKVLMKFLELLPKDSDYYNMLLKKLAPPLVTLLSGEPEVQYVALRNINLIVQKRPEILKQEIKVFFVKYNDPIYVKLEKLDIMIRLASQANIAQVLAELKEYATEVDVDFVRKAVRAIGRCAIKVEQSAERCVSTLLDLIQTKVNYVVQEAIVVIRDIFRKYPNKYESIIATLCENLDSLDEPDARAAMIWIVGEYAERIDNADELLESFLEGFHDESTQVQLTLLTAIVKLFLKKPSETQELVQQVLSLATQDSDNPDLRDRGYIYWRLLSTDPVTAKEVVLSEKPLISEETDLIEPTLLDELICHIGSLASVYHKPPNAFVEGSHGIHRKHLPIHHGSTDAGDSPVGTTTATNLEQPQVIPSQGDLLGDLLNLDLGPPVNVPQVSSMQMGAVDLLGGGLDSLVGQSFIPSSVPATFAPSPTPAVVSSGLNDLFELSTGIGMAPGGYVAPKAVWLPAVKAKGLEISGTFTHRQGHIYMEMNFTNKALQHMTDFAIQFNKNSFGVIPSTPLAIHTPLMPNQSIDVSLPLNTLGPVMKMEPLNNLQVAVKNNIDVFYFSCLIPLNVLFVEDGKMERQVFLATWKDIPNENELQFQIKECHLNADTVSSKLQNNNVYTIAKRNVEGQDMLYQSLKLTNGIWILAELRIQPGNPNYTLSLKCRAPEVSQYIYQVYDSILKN
Sequence of ATP-binding cassette sub-family B member 6 (Homo sapiens) (Q9NP58 whole entry, looked up): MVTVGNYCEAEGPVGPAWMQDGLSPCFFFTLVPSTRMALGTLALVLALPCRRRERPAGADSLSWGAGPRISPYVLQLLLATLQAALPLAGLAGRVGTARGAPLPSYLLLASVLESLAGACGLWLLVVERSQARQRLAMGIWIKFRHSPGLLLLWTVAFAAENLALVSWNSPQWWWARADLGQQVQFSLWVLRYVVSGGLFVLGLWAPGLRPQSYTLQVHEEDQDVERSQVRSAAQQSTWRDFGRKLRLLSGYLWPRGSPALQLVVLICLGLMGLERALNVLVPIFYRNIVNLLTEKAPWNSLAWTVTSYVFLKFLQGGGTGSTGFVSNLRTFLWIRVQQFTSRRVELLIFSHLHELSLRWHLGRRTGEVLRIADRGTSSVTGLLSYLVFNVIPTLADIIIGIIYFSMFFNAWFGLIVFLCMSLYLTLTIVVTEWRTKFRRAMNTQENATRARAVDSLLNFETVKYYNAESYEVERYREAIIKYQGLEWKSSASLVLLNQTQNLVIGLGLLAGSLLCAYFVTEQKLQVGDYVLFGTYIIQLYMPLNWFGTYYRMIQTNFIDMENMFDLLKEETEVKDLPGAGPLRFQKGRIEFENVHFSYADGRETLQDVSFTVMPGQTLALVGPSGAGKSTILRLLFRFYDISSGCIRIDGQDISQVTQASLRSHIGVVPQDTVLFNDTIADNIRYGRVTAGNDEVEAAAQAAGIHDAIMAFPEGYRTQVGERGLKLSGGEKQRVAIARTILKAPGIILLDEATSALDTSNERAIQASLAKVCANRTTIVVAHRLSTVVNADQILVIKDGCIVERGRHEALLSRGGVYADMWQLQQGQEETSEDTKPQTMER
Sequence of Integrin beta-1 (Homo sapiens) + Integrin alpha-4 (Homo sapiens) (P05556 whole entry, looked up): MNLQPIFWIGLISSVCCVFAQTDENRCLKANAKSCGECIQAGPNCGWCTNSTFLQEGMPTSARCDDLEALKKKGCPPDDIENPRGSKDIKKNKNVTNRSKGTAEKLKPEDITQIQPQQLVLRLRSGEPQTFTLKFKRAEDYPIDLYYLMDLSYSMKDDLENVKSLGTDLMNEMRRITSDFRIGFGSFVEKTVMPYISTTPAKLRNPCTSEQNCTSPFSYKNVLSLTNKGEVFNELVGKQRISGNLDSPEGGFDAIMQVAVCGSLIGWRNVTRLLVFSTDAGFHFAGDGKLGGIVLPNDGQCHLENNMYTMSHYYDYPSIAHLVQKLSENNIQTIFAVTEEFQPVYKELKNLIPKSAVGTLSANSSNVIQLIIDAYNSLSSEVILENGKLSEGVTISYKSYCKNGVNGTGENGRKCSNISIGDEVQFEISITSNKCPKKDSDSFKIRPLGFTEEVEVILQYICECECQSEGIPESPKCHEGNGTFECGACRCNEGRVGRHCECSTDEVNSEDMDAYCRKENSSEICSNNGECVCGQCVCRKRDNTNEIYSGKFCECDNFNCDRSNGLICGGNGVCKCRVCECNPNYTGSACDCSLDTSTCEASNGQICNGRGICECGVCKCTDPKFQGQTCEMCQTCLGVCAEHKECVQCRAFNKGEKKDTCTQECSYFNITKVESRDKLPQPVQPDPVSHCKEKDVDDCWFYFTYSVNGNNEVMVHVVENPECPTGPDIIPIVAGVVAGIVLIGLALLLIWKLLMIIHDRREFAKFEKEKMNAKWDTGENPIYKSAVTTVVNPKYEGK
Sequence of Integrin beta-1 (Homo sapiens) + Integrin alpha-4 (Homo sapiens) (P13612 whole entry, looked up): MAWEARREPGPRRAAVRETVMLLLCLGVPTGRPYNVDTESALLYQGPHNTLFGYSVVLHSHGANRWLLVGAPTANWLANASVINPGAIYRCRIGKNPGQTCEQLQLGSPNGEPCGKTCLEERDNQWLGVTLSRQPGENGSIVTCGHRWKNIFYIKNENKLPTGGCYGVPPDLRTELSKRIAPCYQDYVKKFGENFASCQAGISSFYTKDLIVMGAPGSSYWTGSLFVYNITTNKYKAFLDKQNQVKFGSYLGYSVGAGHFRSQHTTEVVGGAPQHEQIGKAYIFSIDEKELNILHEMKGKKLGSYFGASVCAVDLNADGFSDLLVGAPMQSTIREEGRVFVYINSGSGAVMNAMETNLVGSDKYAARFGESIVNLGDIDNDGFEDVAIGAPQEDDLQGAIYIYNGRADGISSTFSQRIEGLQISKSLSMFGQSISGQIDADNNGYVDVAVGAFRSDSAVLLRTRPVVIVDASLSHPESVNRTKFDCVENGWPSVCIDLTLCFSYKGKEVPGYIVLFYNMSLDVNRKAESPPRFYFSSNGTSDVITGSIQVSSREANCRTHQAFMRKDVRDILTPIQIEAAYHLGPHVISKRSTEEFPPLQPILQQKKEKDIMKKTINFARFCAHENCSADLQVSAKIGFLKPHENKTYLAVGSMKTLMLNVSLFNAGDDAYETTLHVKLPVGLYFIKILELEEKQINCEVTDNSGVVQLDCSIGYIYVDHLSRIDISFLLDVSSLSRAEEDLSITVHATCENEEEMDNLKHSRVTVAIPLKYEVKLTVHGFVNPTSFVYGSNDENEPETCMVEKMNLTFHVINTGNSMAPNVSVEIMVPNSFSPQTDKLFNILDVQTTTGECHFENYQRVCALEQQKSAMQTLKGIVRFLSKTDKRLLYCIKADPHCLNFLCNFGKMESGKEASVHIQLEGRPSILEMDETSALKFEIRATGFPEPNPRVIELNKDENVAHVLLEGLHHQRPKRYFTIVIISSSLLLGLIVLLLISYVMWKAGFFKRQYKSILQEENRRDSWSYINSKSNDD
Sequence of Beta-2 adrenergic receptor (Homo sapiens) (P07550 whole entry, looked up): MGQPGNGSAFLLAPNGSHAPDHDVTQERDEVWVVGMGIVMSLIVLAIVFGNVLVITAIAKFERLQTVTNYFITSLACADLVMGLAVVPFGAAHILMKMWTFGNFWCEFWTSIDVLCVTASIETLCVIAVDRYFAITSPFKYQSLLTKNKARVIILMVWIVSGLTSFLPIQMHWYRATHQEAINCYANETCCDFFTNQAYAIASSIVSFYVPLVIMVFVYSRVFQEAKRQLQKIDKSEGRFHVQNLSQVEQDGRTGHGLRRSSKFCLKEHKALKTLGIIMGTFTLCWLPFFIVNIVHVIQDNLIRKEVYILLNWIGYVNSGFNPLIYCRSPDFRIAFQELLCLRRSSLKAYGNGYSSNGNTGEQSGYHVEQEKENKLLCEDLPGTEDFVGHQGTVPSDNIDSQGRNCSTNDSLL
Sequence of Beta-adrenergic receptor kinase 1 (Homo sapiens) (P25098 whole entry, looked up): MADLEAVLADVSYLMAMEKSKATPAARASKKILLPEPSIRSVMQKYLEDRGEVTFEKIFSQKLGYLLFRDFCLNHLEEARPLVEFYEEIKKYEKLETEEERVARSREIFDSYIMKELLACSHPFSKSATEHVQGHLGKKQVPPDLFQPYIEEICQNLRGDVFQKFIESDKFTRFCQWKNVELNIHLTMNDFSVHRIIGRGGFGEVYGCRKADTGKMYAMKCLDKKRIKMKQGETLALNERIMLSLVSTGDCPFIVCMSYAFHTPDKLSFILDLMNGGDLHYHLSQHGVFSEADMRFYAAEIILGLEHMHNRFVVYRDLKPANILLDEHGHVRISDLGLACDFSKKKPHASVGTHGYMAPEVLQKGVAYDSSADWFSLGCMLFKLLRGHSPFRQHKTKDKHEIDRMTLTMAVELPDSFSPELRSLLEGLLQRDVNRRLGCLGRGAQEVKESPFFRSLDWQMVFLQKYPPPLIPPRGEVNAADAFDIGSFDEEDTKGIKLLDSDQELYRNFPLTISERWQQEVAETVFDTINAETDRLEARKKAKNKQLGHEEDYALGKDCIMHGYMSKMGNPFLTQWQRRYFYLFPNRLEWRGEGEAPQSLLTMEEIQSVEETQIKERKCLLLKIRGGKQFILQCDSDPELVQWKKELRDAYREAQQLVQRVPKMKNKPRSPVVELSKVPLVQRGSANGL

Cc1ccc2[nH]c3c(c2c1)CCNC3=O
57.6%: double positive events [10]
114%: GFP response, % of DMSO [9, 22]
100%: GFP response vs DMSO [6, 21]
103%: GFP response vs DMSO [6, 22]
94.2%: GFP response relative to DMSO [7, 24]
92.5%: GFP response relative to DMSO [7, 23]
inactive: percent of DMSO control GFP [1] 99.1% | GFP response vs DMSO [2] 95.9% | percent response of DMSO control [3] 104% | GFP response vs DMSO [4] 91.3% | GFP response, % of DMSO [5] 98.7% | GFP response vs DMSO [6] 101% | GFP response relative to DMSO [7] 91.4% | GFP response vs DMSO [8] 100% | GFP response, % of DMSO [9] 111% | vesicle binding response [10] 187% | inhibition [11] 7.22% | superoxide response (% of plate) [12] 95% | aptamer binding inhibition [13] -2% | inhibition [14] -5.6% | response [15] -10.4% | binding (% of control) [16] 100% | efflux inhibition (fraction of control) [17] -0.2 | inhibition [18] 7% | differentiation response [19] -6.66%
106%: GFP response, % of DMSO [9, 21]

CC(C)CC(=O)Nc1ccc2oc(-c3ccncc3)nc2c1
99.8%: GFP response vs DMSO [6, 21]
inactive: percent of DMSO control GFP [1] 92.2% | percent response of DMSO control [3] 103% | GFP response vs DMSO [4] 82.5% | GFP response, % of DMSO [5] 83.8% | GFP response vs DMSO [6] 103% | GFP response relative to DMSO [7] 98.7% | GFP response vs DMSO [8] 97.8% | GFP response, % of DMSO [9] 108% | vesicle binding response [10] 292% | inhibition [11] 10.3% | superoxide response (% of plate) [12] 102% | aptamer binding inhibition [13] 5% | response [20] -11.1% | inhibition [14] -5.82% | response [15] -0.11% | binding (% of control) [16] 105% | efflux inhibition (fraction of control) [17] -0.02 | inhibition [18] 11% | differentiation response [19] -2.46%
101%: GFP response relative to DMSO [7, 24]
71.3%: double positive events [10]
active: GFP response vs DMSO [2] 144%
104%: GFP response vs DMSO [6, 22]
99.7%: GFP response, % of DMSO [9, 21]
98.7%: GFP response relative to DMSO [7, 23]
107%: GFP response, % of DMSO [9, 22]

CCCCN(CCCC)CCCOC(=O)c1ccc(N)cc1
99.7%: GFP response, % of DMSO [9, 22]
64.8%: double positive events [10]
97.6%: GFP response relative to DMSO [7, 23]
active: GFP response vs DMSO [2] 150%
98%: GFP response vs DMSO [6, 22]
94%: GFP response relative to DMSO [7, 24]
inactive: percent of DMSO control GFP [1] 92% | percent response of DMSO control [3] 115% | GFP response vs DMSO [4] 82% | GFP response, % of DMSO [5] 81.7% | GFP response vs DMSO [6] 97.6% | GFP response relative to DMSO [7] 94.1% | GFP response vs DMSO [8] 98.3% | GFP response, % of DMSO [9] 99.7% | vesicle binding response [10] 181% | inhibition [11] 0.64% | superoxide response (% of plate) [12] 92.8% | aptamer binding inhibition [13] 0% | response [20] -0.26% | inhibition [14] 6.38% | response [15] -2.47% | binding (% of control) [16] 104% | efflux inhibition (fraction of control) [17] 0.05 | inhibition [18] 9% | differentiation response [19] 1.64%
97.4%: GFP response vs DMSO [6, 21]
101%: GFP response, % of DMSO [9, 21]

O=[N+]([O-])c1ccc(O)c2ncccc12
126%: GFP response, % of DMSO [9, 22]
active: GFP response vs DMSO [4] 375% | GFP response, % of DMSO [5] 152% | GFP response relative to DMSO [7] 274% | superoxide response (% of plate) [12] 56.6% | response [15] 65.3%
59.9%: double positive events [10]
99.8%: GFP response vs DMSO [6, 21]
245%: GFP response relative to DMSO [7, 24]
inactive: percent of DMSO control GFP [1] 99.7% | GFP response vs DMSO [2] 122% | percent response of DMSO control [3] 81.5% | GFP response vs DMSO [6] 104% | GFP response vs DMSO [8] 120% | GFP response, % of DMSO [9] 138% | vesicle binding response [10] 159% | inhibition [11] -1.12% | aptamer binding inhibition [13] 0% | response [20] -20% | inhibition [14] -6.92% | binding (% of control) [16] 83.2% | efflux inhibition (fraction of control) [17] -0.13 | inhibition [18] 1% | differentiation response [19] -3.02%
99.2%: GFP response vs DMSO [6, 22]
121%: GFP response, % of DMSO [9, 21]
